From PubChem BioAssay
Several values for one entry are separate records, joined by “and”; a condition that tells them apart may be missing. Equal values may be shown once. Activity calls are given as the source filed them.

How the values were obtained:
[1] = binders of probe aFSTL3 on microarray, primary screen, stem cell growth factor project, biochemical, small-molecule microarray, fluorescence 635/667 (AID 1064); settings: higher = more signal;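 note: measures binding of the biotinylated anti-FSTL3 antibody to printed compounds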
[2] = binders from COS7 lysate, DM2A8 probe, primary screen, torsin A project, cell lysate, small-molecule microarray, fluorescence 635/667 (AID 1065); settings: higher = more signal, COS7 lysate expressing mutant human TOR1A
[3] = binders of probe aFGF2 on microarray, primary screen, stem cell growth factor project, biochemical, small-molecule microarray, fluorescence 635/667 (AID 1067); settings: higher = more signal;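 note: measures binding of biotinylated aFGF2 protein to printed compounds on slides; z-score merges feature fluorescence and signal-to-noise across triplicate slides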
[4] = binders of probe aFGF10 on microarray, primary screen, stem cell growth factor project, biochemical, small-molecule microarray, fluorescence 635/667 (AID 1071); settings: higher = more signal;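 note: score merges 667 nm spot intensity and signal to noise from triplicate slides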
[5] = biological target: Neurogenic locus notch homolog protein 2 (Homo sapiens) (UniProt Q04721); experiment: Notch2 binders on small-molecule microarrays, primary screen, biochemical, small-molecule microarray, 635 nm fluorescence, stem cell growth factors (AID 1073); settings: Notch2 binding, higher = more signal
[6] = biological target: Pro-neuregulin-1, membrane-bound isoform (Homo sapiens) (UniProt Q02297); experiment: NRG1 binders on small-molecule microarrays, primary screen, psychiatric disease protein project, biochemical, small-molecule microarray, fluorescence 635/667 (AID 1075); settings: NRG1 binding, 635 nm fluorescence, higher = more signal;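 note: score combines 667 nm spot fluorescence with signal to noise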
[7] = tested on: Neuregulin-1 EGF-like domain; experiment: binders of neuregulin-1 EGF-like domain, primary screen, biochemical, small-molecule microarray, 635 nm fluorescence (AID 1081); settings: small-molecule microarray binding, higher = more signal;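 note: binding of the protein to compounds printed on small-molecule microarray slides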
[8] = FRG1 promoter luciferase signal modulators, primary screen, FRG1 inhibition for FSHD, cell-based, C2C12 myotubes, firefly/Renilla luciferase, luminescence (AID 1084); settings: higher = more signal, called active from +8 up or from −8 down
[9] = binders of probe aFST on microarray, primary screen, stem cell growth factor project, biochemical, small-molecule microarray, fluorescence 635/667 (AID 1086); settings: higher = more signal;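 note: score merges 667 nm fluorescence with signal-to-noise of each printed compound spot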
[10] = binders of probe aHhip on microarray, primary screen, stem cell growth factor project, biochemical, small-molecule microarray, fluorescence 635/667 (AID 1087); settings: higher = more signal;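 note: score merges spot fluorescence at 667nm with spot signal to noise ratio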

Sequence of Neurogenic locus notch homolog protein 2 (Homo sapiens) (Q04721 whole entry, looked up, canonical isoform): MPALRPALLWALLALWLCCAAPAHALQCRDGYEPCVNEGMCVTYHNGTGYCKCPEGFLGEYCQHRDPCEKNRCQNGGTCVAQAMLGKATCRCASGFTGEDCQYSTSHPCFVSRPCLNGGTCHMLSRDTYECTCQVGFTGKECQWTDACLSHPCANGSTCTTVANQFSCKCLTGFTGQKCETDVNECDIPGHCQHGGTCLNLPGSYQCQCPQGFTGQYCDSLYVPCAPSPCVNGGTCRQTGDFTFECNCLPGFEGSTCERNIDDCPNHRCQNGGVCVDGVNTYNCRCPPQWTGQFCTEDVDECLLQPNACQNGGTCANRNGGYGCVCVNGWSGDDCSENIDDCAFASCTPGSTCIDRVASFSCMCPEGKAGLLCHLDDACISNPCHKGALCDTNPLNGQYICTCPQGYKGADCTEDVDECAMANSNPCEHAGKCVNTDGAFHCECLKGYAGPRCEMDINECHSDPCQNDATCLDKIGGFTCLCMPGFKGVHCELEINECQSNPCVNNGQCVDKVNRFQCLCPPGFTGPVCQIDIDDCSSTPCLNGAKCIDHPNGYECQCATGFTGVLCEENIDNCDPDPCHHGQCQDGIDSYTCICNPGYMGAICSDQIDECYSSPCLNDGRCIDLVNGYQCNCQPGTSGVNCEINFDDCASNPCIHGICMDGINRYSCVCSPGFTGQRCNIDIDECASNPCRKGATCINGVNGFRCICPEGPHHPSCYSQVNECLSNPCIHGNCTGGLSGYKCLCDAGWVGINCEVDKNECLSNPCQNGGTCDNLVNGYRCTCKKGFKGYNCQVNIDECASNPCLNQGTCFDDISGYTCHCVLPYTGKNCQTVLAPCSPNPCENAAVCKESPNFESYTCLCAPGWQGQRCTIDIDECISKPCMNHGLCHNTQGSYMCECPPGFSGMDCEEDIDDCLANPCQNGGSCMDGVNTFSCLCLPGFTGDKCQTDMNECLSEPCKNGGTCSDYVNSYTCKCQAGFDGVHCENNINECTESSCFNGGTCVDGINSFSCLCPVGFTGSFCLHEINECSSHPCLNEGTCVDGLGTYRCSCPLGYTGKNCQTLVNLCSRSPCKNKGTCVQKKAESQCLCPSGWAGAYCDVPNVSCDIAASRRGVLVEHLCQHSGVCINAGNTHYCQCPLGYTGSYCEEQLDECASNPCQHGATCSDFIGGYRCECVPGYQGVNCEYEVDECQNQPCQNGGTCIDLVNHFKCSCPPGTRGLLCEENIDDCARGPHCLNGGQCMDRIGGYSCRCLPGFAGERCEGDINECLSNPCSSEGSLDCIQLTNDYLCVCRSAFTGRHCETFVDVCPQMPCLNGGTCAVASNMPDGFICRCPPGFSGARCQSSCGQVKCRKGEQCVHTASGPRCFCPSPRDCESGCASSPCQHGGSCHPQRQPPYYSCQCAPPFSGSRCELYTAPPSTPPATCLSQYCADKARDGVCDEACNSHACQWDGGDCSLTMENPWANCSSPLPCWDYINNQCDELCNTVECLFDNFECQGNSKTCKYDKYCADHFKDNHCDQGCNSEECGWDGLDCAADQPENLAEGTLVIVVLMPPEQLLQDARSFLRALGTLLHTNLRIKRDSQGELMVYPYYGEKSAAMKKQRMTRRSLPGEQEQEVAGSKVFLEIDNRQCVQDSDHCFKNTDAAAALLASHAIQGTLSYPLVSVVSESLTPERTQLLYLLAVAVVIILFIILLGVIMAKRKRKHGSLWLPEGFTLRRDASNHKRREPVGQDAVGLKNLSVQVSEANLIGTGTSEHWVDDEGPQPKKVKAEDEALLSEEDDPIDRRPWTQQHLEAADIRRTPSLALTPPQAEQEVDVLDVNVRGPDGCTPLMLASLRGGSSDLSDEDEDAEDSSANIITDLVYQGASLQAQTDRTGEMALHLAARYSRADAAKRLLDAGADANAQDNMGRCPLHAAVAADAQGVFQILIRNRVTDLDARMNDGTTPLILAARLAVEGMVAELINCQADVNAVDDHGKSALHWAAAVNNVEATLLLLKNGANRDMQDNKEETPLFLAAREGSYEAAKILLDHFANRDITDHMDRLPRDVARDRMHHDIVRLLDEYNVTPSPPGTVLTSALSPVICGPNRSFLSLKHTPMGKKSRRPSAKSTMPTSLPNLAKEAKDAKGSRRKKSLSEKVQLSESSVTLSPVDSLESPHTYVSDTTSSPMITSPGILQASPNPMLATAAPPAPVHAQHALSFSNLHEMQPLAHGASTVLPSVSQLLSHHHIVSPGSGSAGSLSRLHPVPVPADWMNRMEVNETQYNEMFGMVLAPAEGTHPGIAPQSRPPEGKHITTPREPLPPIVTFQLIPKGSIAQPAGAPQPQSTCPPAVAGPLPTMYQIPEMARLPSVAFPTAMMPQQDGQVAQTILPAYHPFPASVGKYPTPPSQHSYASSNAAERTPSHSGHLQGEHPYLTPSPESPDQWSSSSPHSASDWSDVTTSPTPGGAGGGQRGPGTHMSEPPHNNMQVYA
Sequence of Pro-neuregulin-1, membrane-bound isoform (Homo sapiens) (Q02297 whole entry, looked up, the tested form may be a part, canonical isoform): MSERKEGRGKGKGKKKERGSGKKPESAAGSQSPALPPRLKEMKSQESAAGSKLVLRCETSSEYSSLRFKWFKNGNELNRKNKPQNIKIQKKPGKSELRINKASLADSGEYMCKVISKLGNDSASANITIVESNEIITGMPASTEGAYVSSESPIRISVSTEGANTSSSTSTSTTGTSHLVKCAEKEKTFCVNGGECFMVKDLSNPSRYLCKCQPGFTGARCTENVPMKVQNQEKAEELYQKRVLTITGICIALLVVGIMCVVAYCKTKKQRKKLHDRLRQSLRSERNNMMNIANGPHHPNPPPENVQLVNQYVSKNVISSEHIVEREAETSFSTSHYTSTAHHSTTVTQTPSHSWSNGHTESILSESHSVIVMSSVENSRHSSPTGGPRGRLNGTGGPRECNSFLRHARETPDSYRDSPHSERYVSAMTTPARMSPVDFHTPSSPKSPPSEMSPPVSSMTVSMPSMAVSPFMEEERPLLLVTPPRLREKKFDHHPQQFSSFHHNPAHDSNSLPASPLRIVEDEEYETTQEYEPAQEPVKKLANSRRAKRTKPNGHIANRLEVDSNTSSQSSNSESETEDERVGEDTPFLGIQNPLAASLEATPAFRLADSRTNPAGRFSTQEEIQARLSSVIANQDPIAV

SMILES | composite z-score [1] | composite z-score [2] | composite z-score [3] | composite z-score [4] | composite z-score [5] | composite z-score [6] | composite z-score [7] | z-score [8] | composite z-score [9] | composite z-score [10]
COc1ccc(COC(=O)NN=C2C[C@@H](O)[C@@H](O)[C@@H]3[C@@H]4C(=O)N(C(C)(C)C)C(=O)[C@@H]4CC[C@H]23)cc1 | -0.494 | 0.602 | -0.0439 | 0.799 | 0.29 | 1.46 | 1.13 | -1.03 (inactive) | 0.0715 | -0.13
COC(=O)C1=C(C)N(Cc2ccccc2)C2=C(C(=O)c3ccccc3)[C@H](c3ccccc3)[C@@](O)(C(=O)OC)C(=O)N2[C@@H]1c1ccccc1 | -0.195 and -0.325 | -0.16 and 0.0962 | -0.0759 and -0.0691 | 0.429 and 0.387 | 0.98 and 0.272 | 0.296 and -0.085 | 0.672 and 0.253 | -0.363 (inactive) and 0.429 (inactive) | 0.128 and 0.0478 | -0.236 and 0.625
C=C[C@H](OC)[C@@H](O)c1ccc(O)c(F)c1 | 1.25 and 1.29 | -0.903 and -2.05 | -0.116 and -0.247 | -0.458 and -0.0501 | -2.17 and -1.38 | -0.527 and -1.01 | -0.0988 and 0.736 | 0.537 (inactive) and -0.0808 (inactive) | -1.08 and -1.54 | -0.213 and -0.314
CON(C)C(=O)c1nnc2c3ccccc3n(S(=O)(=O)c3ccc(C)cc3)c2n1 | -0.492 and -0.386 | 0.216 and 0.226 | -0.208 and 0.0937 | 0.455 and 0.814 | 0.81 and 0.675 | 1.08 and 0.789 | 0.804 and 1.19 | 161 (active) and 193 (active) | -0.458 and 0.184 | 0.12 and 0.28
C=CCN(Cc1ccccc1)C(=O)C(c1cccs1)N(C(=O)/C=C\C(=O)O)c1c(Cl)cccc1CO (stereo not given) | 0.233 and 1.13 | -0.778 and -1.07 | -0.241 and -0.193 | -1.08 and -2.14 | -1.53 and -2.16 | -0.984 and -1.12 | 0.462 and -0.851 | -0.0406 (inactive) and 0.885 (inactive) | -1.91 and -1.01 | -0.549 and -0.38
CC[C@@H]1C(Sc2ccccc2)C(C(=O)O)[C@H](c2ccc(C)cc2)N1S(=O)(=O)c1ccc(C)cc1 (stereo not given in full) | 0.249 and -0.499 | 0.364 and -0.0981 | 0.0013 and 0.166 | 0.579 and 0.288 | 1.56 and 1.12 | 1.82 and 1.91 | 1.39 and 1.2 | -3.66 (inactive) and -3.89 (inactive) | 0.254 and 1.05 | -0.179 and -0.0994
C=CCN(CCCCC)C(=O)C1N(CCCCCCO)C(=O)C2C(C(=O)O)C3C=CC21O3 (stereo not given) | 1.25 and 0.679 | -0.833 and -1.2 | -0.2 and -0.248 | -1.43 and -1.82 | -2.1 and -1.82 | -0.54 and 0.234 | 1.07 and 1.32 | -0.0502 (inactive) and -0.095 (inactive) | -0.855 and -1.02 | -0.331 and -0.287
C[C@@H]1CC[C@H]2C(=O)O[C@H](CN=[N+]=[N-])CN2[C@H]1c1ccc(Br)cc1 | -0.0927 and -0.0564 | 0.622 and 0.269 | -0.158 and -0.187 | -0.12 and -0.336 | -0.321 and -0.635 | -0.198 and 0.292 | -0.238 and -0.279 | -0.492 (inactive) and -0.161 (inactive) | 0.3 and -0.405 | -0.0657 and -0.0618
C=CCN(CCCCC)C(=O)C(c1cccs1)N(C(=O)/C=C\C(=O)O)c1c(Cl)cccc1CO (stereo not given) | 0.0175 and 0.264 | -0.764 and -0.654 | -0.21 and -0.122 | -1.57 and -1.12 | -2.35 and -1.74 | 1.12 and -0.954 | 0.683 and 0.526 | -0.383 (inactive) and 0.395 (inactive) | -0.655 and -1.1 | -0.128 and -0.323
C=CCN(Cc1ccccc1)C(=O)C1N(C(C)(C)CO)C(=O)C2C(C(=O)O)C3C=CC21O3 (stereo not given) | 0.666 and 0.391 | 2.08 and -1.13 | -0.206 and 0.511 | -2.12 and -0.387 | -2.15 and -1.36 | -1 and -0.987 | -0.372 and 0.11 | 0.551 (inactive) and 0.312 (inactive) | -0.847 and -1.28 | -0.274 and -0.169
C=CCN(CCCC)C(=O)C1N(c2c(Cl)cccc2CO)C(=O)C2C(C(=O)O)C3C=CC21O3 (stereo not given) | 1.38 and 0.489 | -0.331 and -0.392 | -0.247 and -0.307 | -0.842 and -1.3 | -1.17 and -1.13 | -0.909 and 0.0849 | -0.981 and 0.374 | 0.183 (inactive) and -0.987 (inactive) | -0.931 and -0.719 | -0.412 and -0.323
CCCNC(=O)OC[C@H]1O[C@H](CCON=C(C)CCC(=O)OC[C@H]2O[C@H](C#Cc3ccccc3)C=C[C@@H]2Oc2ccc(C)cc2)C=C[C@@H]1Oc1ccc(OC)cc1 | 0.0836 | -0.115 | -0.124 | -0.187 | -0.0132 | -0.21 | -0.861 | 0.751 (inactive) | -0.244 | 1.27
C[C@@H]1CC[C@H]2C(=O)N3[C@@H](CC[C@@H](C)[C@@H]3c3ccc(-c4ccco4)cc3)C(=O)N2[C@H]1c1ccc(-c2ccco2)cc1 | -0.23 and 1.14 | 0.762 and 1.98 | -0.0084 and -0.0668 | 0.906 and 1.16 | 0.422 and 1.15 | 0.992 and 0.667 | 1.29 and 1.3 | -0.248 (inactive) and 0.445 (inactive) | 0.443 and 1.26 | 0.132 and 0.259
CC(C)=NOC[C@@H](O)COCc1ccco1 | -0.0008 | 2.26 | -0.0924 | 0.0026 | -1.37 | 0.126 | -0.603 | 0.929 (inactive) | -0.549 | -0.0645
CC(CO)N1C(=O)[C@@H]2C3C(=O)OCCC=C[C@H]3OC23C=CCN(Cn2nnc4ccccc42)C(=O)[C@@H]13 (stereo not given in full) | 0.634 and 0.0762 | -1.37 and 0.709 | -0.187 and -0.0234 | 0.0583 and 0.509 | -1.7 and -0.0585 | 1.32 and 1.91 | 1.5 and 1.48 | -0.191 (inactive) and 0.519 (inactive) | -0.545 and -0.255 | -0.137 and -0.228
